Structures are written as SMILES. Hit rate of the full screen: of about 39,000 compounds, about 3,300 (8.5%) were called active. The entries come from a sample that favours actives as a whole.

The subject of the experiment is HepG2. Put plainly: cytotoxicity call (relative viability < 0.9). The following applies: 10 µM.
For `C[C@@H]1CN([C@H](C)CO)C(=O)Cc2cc(NS(=O)(=O)c3ccc(F)cc3)ccc2O[C@@H]1CN(C)Cc1ccc(Cl)c(Cl)c1`, the cytotoxicity call is “active”.
On to `CC(=O)OC[C@H]1O[C@@H](n2ccc(=O)[nH]c2=O)[C@H](OC(C)=O)[C@@H]1OC(C)=O`, for which the cytotoxicity call is “inactive”.
Then `CC(=O)N[C@@H]1[C@@H](Oc2ccc(C(C)=O)cc2)O[C@H](CO)[C@H](O)[C@@H]1O`, with “inactive”; and `COc1ccc(S(=O)(=O)N(C)C[C@@H]2Oc3ccc(NS(=O)(=O)c4cccs4)cc3C(=O)N([C@H](C)CO)C[C@@H]2C)cc1`, with “active”; and `COCC(=O)N(C)C[C@H]1Oc2cc(-c3ccc(C#N)cc3)ccc2S(=O)(=O)N([C@H](C)CO)C[C@@H]1C`, with “inactive”.
Then `COc1ccccc1C(=O)Nc1ccc2c(c1)C(=O)N(C)[C@H]1CC[C@@H](CC(=O)NCc3ccc(Cl)c(Cl)c3)O[C@@H]1CO2`, with “active”.
Consider `C[C@@H]1CN([C@H](C)CO)C(=O)c2cc(NS(=O)(=O)c3ccccc3)ccc2O[C@@H]1CN(C)S(=O)(=O)c1ccc(F)cc1`, for which the cytotoxicity call is “inactive”.
With `Cc1ccc(S(=O)(=O)Nc2ccc3c(c2)C(=O)N([C@@H](C)CO)C[C@@H](C)[C@H](CN(C)CC2CCCCC2)OCCCC[C@H](C)O3)cc1`, the cytotoxicity call is “inactive”.
To `CN1C(=O)c2cc(NC(=O)c3ccc(F)c(F)c3)ccc2OC[C@H]2O[C@H](CC(=O)N3CCOCC3)CC[C@H]21` belongs “inactive”; to `C[C@@H]1CN([C@@H](C)CO)C(=O)c2cc(NC(=O)Nc3ccc(C(F)(F)F)cc3)ccc2O[C@H]1CN(C)Cc1ccc(Oc2ccccc2)cc1`, “active”.
Consider `C[C@H]1CN([C@@H](C)CO)C(=O)c2cccc(NC(=O)c3nc4ccccc4s3)c2O[C@H]1CN(C)C(=O)Nc1ccc(F)cc1`, for which the cytotoxicity call is “inactive”.
To `COc1ccc2c(=O)cc(-c3ccccc3OC)oc2c1` belongs “inactive”.
To `Cc1ccc(S(=O)(=O)Nc2ccc3c(c2)C(=O)N([C@@H](C)CO)C[C@@H](C)[C@@H](CN(C)C(=O)Nc2ccc4c(c2)OCO4)OCCCC[C@@H](C)O3)cc1` belongs “inactive”.
As to `C[C@@H]1CCCCO[C@@H](CN(C)CC2CCCCC2)[C@H](C)CN([C@@H](C)CO)C(=O)c2cc(NC(=O)Nc3ccc4c(c3)OCO4)ccc2O1`, the cytotoxicity call was “inactive”.
To `C[C@H]1CN([C@@H](C)CO)C(=O)c2cc(NC(=O)CCN3CCOCC3)ccc2O[C@@H]1CN(C)S(=O)(=O)c1cn(C)cn1` belongs “inactive”; to `COc1ccc(Oc2cc(NCCC(F)(F)F)c3ncc(-c4ccc(C(=O)NC5CC5)c(C)c4)n3n2)c(F)c1F`, “inactive”; to `C[C@H](CO)N1C[C@H](C)[C@@H](CN(C)Cc2ccc(F)cc2)Oc2cc(C#CC(C)(C)O)ccc2S1(=O)=O`, “inactive”.
For `C[C@@H]1CN([C@H](C)CO)C(=O)c2cc(NC(=O)Nc3ccc(C(F)(F)F)cc3)ccc2O[C@@H](C)CCCCO[C@@H]1CN(C)C(=O)C1CCCCC1`, the cytotoxicity call was “active”.
To `C[C@@H]1CN([C@H](C)CO)C(=O)c2cccc(NC(=O)c3cnccn3)c2O[C@H]1CN(C)S(C)(=O)=O` belongs “inactive”.
In the case of `C[C@@H]1CCCCO[C@@H](CN(C)Cc2ccc3c(c2)OCO3)[C@@H](C)CN([C@H](C)CO)C(=O)c2cc(NC(=O)Nc3ccccc3)ccc2O1`, the cytotoxicity call is “inactive”.
In the case of `COc1ccc2c3c(ccc2c1)-c1[nH]c2ccccc2c1CC3`, the cytotoxicity call was “inactive”.
Then `C[C@H]1CCCCO[C@H](CN(C)C(=O)Nc2ccc(C(F)(F)F)cc2)[C@@H](C)CN([C@@H](C)CO)C(=O)c2cc(NC(=O)Nc3cccc4ccccc34)ccc2O1`, with “inactive”; and `C[C@H](CO)N1C[C@H](C)[C@@H](CN(C)Cc2ccc(Oc3ccccc3)cc2)Oc2ccc(NC(=O)Cc3cn(C)c4ccccc34)cc2CC1=O`, with “inactive”; and `C[C@@H]1CN([C@@H](C)CO)C(=O)c2cc(NC(=O)CCC(F)(F)F)ccc2O[C@@H](C)CCCCO[C@H]1CN(C)S(=O)(=O)c1ccc(F)cc1`, with “inactive”.
In the case of `COc1ccc(S(=O)(=O)N(C)C[C@@H]2Oc3cc(-c4ccccc4OC)ccc3S(=O)(=O)N([C@H](C)CO)C[C@@H]2C)cc1`, the cytotoxicity call is “active”.
Then `C[C@H]1CN([C@@H](C)CO)C(=O)Cc2cc(NC(=O)c3ccncc3)ccc2O[C@H]1CN(C)Cc1ccc(Oc2ccccc2)cc1`, with “inactive”.
To `C[C@@H]1CN([C@H](C)CO)C(=O)Cc2cc(NC(=O)CCCCCC(=O)Nc3ccccc3N)ccc2O[C@@H]1CN(C)CC1CCCCC1` belongs “inactive”.
Turning to `CC(C)NC(=O)Nc1ccc2c(c1)CC(=O)N([C@@H](C)CO)C[C@@H](C)[C@@H](CN(C)S(=O)(=O)c1ccccc1)O2`, the cytotoxicity call was “inactive”.
Then `C[C@@H]1CN([C@H](C)CO)S(=O)(=O)c2ccc(C#Cc3ccncc3)cc2O[C@H]1CN(C)S(=O)(=O)c1ccc(F)cc1`, with “active”.
On to `CCC(CO)NCCNC(CC)CO.Cl.Cl` (stereo not given), for which the cytotoxicity call is “inactive”.
To `C[C@@H]1CN([C@@H](C)CO)C(=O)c2cccc(NC(=O)Nc3cccc4ccccc34)c2O[C@H]1CN(C)S(=O)(=O)c1cccs1` belongs “inactive”; to `COc1ccc(COCC23Oc4ccccc4[C@H]([C@H]2CO)n2c(c4c(c(C(C)=O)c2=O)C(=O)N(C)C4=O)N3C)cc1`, “inactive”; to `O=C(/C=C/c1ccc(O)c(O)c1)O[C@@H]1C[C@](O)(C(=O)O)C[C@@H](O)[C@H]1O`, “inactive”.
As for `C[C@H]1CN([C@@H](C)CO)C(=O)Cc2cc(NS(C)(=O)=O)ccc2O[C@@H]1CN(C)S(=O)(=O)c1ccccc1`, the cytotoxicity call was “inactive”.
Then `COc1ccc(S(=O)(=O)Nc2ccc3c(c2)CC(=O)N([C@H](C)CO)C[C@H](C)[C@@H](CN(C)C(=O)Nc2c(C)noc2C)O3)cc1`, with “inactive”; and `C[C@H]1CN([C@@H](C)CO)C(=O)c2cc(NC(=O)Cn3cnnn3)ccc2O[C@@H]1CN(C)Cc1ccc2c(c1)OCO2`, with “inactive”; and `O=C(C[C@H]1C[C@@H]2c3cc(NC(=O)NC4CCCC4)ccc3O[C@@H]2[C@H](CO)O1)NCc1ccc(-c2ccccc2)cc1`, with “active”.
Then `COc1ccc(NC(=O)N(C)C[C@@H]2OCCCC[C@@H](C)Oc3ccc(NS(=O)(=O)c4ccc(F)cc4)cc3C(=O)N([C@H](C)CO)C[C@H]2C)cc1`, with “inactive”.
Then `CC(C)NC(=O)Nc1ccc2c(c1)CC(=O)N([C@H](C)CO)C[C@@H](C)[C@H](CN(C)C(=O)NC1CCCCC1)O2`, with “inactive”.
For the compound `C[C@H](CO)N1C[C@H](C)[C@H](CN(C)S(C)(=O)=O)Oc2ccc(NC(=O)NC3CCCCC3)cc2CC1=O`, the cytotoxicity call was “inactive”.
On to `Cc1ccc(S(=O)(=O)Nc2ccc3c(c2)C(=O)N([C@@H](C)CO)C[C@H](C)[C@H](CN(C)C(=O)CCC(F)(F)F)OCCCC[C@@H](C)O3)cc1`, for which the cytotoxicity call is “inactive”.
Consider `C[C@@H]1CN([C@H](C)CO)C(=O)c2cc(NC(=O)Nc3ccc(F)cc3)ccc2O[C@@H]1CN(C)Cc1ccc(Cl)c(Cl)c1`, for which the cytotoxicity call was “inactive”.
To `Cc1noc(C)c1NC(=O)N(C)C[C@@H]1OCCCC[C@@H](C)Oc2ccc(NS(=O)(=O)c3ccc(F)cc3)cc2C(=O)N([C@H](C)CO)C[C@@H]1C` belongs “inactive”; to `COc1ccc(C(=O)Nc2cccc(CN3C(=O)[C@@]4(O[C@@H](CC(=O)N(CCO)Cc5ccccc5)[C@H]([Si](C)(C)c5ccc(OC)cc5)[C@H]4C)c4ccccc43)c2)cc1`, “active”.
To `COc1ccc(NC(=O)N(C)C[C@H]2OCCCC[C@H](C)Oc3ccc(NC(=O)Nc4cccc5ccccc45)cc3C(=O)N([C@@H](C)CO)C[C@H]2C)cc1` belongs “inactive”; to `O=C(C[C@H]1CC[C@H]2[C@@H](COC[C@@H](O)CN2C(=O)c2ccc3c(c2)OCO3)O1)NC1Cc2ccccc2C1`, “inactive”.
To `CO[C@@H](CN(C)C(=O)c1ccc2c(c1)OCO2)[C@H](C)CN([C@@H](C)CO)S(=O)(=O)c1ccc(F)cc1` belongs “inactive”; to `C[C@H]1CCCCO[C@@H](CN(C)CC2CCCCC2)[C@@H](C)CN([C@@H](C)CO)C(=O)c2cc(NC(=O)Nc3ccc(C(F)(F)F)cc3)ccc2O1`, “active”; to `C[C@@H]1CN([C@H](C)CO)C(=O)Cc2cc(NC(=O)Cn3cnnn3)ccc2O[C@H]1CN(C)Cc1ccc(Cl)c(Cl)c1`, “inactive”.
Consider `CCCCCCCCCCCCCCCC[N+](C)(C)C`, for which the cytotoxicity call is “active”.
To `COc1cccc(NC(=O)N(C)C[C@@H]2Oc3ncc(C#Cc4ccncc4)cc3C(=O)N([C@H](C)CO)C[C@H]2C)c1` belongs “active”.
To `C[C@H]1CN([C@@H](C)CO)C(=O)c2cccc(NS(=O)(=O)c3ccccc3)c2O[C@H]1CN(C)S(=O)(=O)c1cn(C)cn1` belongs “inactive”.
Then `C[C@@H]1CN([C@H](C)CO)C(=O)c2cccc(NC(=O)Nc3ccc4c(c3)OCO4)c2O[C@H]1CN(C)Cc1ccc(Oc2ccccc2)cc1`, with “active”.
Regarding `C[C@@H]1CCCCO[C@H](CN(C)Cc2ccc3c(c2)OCO3)[C@@H](C)CN([C@@H](C)CO)C(=O)c2cc(NC(=O)C3CCCCC3)ccc2O1`, the cytotoxicity call was “inactive”.
Take `Cc1ccc2nc(/N=C/c3ccc(Cl)cc3Cl)sc2c1`: the cytotoxicity call was “inactive”.
Regarding `C[C@H](CO)N1C[C@H](C)[C@@H](CN(C)Cc2ccc(Oc3ccccc3)cc2)Oc2ccc(NS(=O)(=O)c3ccccc3)cc2C1=O`, the cytotoxicity call is “inactive”.
Then `Cc1ccc(S(=O)(=O)N(C)C[C@H]2OCCCC[C@H](C)Oc3ccc(NC(=O)Nc4ccc(C(F)(F)F)cc4)cc3C(=O)N([C@@H](C)CO)C[C@@H]2C)cc1`, with “inactive”; and `Cc1ccc(S(=O)(=O)Nc2ccc3c(c2)CC(=O)N([C@H](C)CO)C[C@H](C)[C@H](CN(C)S(=O)(=O)c2ccccc2)O3)cc1`, with “inactive”; and `C[C@H]1CCCCO[C@@H](CN(C)S(=O)(=O)c2ccccc2)[C@@H](C)CN([C@@H](C)CO)C(=O)c2cc(NC(=O)Nc3ccc(C(F)(F)F)cc3)ccc2O1`, with “active”.
Then `C[C@@H]1CN([C@H](C)CO)S(=O)(=O)c2ccc(-c3ccncc3)cc2O[C@H]1CN(C)S(=O)(=O)c1ccccc1F`, with “inactive”.
To `C[C@H](CO)N1C[C@H](C)[C@@H](CN(C)C(=O)Nc2ccc(C(F)(F)F)cc2)Oc2c(NS(=O)(=O)c3ccc(Cl)cc3)cccc2C1=O` belongs “inactive”.
`C[C@H](CO)N1C[C@H](C)[C@@H](CN(C)S(=O)(=O)c2ccccc2)OCCCC[C@H](C)Oc2ccc(NC(=O)NC3CCCCC3)cc2C1=O`: the cytotoxicity call was “inactive”.
Take `C[C@H](CO)N1C[C@H](C)[C@H](CN(C)Cc2ccncc2)OCCCC[C@H](C)Oc2ccc(NC(=O)Nc3ccccc3)cc2C1=O`: the cytotoxicity call was “inactive”.
Take `C[C@H](CO)N1C[C@H](C)[C@@H](CN(C)C(=O)Nc2ccc(C(F)(F)F)cc2)OCCCC[C@H](C)Oc2ccc(NC(=O)Nc3ccccc3)cc2C1=O`: the cytotoxicity call was “inactive”.
Then `CC(C)C[C@@H]1NC(=O)[C@@H](C(C)C)NC(=O)[C@@H]2CCCN2C(=O)[C@@H](CC(=O)O)NC(=O)[C@@H](Cc2c[nH]c3ccccc23)NC1=O`, with “inactive”.

These data come from the antibiotic and cytotoxicity screens of Wong et al. (2023).
